The text below walks through data of PubChem BioAssay (EPA / NIEHS).

Test [1] in a line: ATG_PBREM_CIS: Attagene CIS-FACTORIAL HepG2 Assay for human Phenobarbital-responsive Enhancer Module (PBREM) (AID 2282955). The following applies: HepG2 PBREM cis-reporter, Attagene multiplexed transcription; actives raise or lower the signal. The gist of the method:
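Cells were transfected with cis-element reporter units and treated for 24 h, after which RNA was extracted and reporter transcripts measured by RT-PCR and capillary electrophoresis.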

Test [2] addresses Paired box protein Pax-6 (Homo sapiens) (UniProt P26367). In words: ATG_Pax6_CIS: Attagene CIS-FACTORIAL HepG2 Assay for human Paired Box 6 (PAX6) (AID 2282956). The conditions noted are these: HepG2 CIS-FACTORIAL PAX6 reporter transcription, RNA readout; actives raise or lower the signal. The gist of the method:
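DMSO-referenced bidirectional fits of reporter mRNA fluorescence; HepG2 with transient cis-promoter MRTUs, 24 h post-dose, RT-PCR plus capillary electrophoresis detection.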

Test [3] can be described thus: ATG_PXRE_CIS: Attagene CIS-FACTORIAL HepG2 Assay for human Pregnane X Receptor Element (PXRE) (AID 2282957). The conditions noted are these: HepG2 Attagene CIS-FACTORIAL PXRE reporter, mRNA; actives raise or lower the signal. In a few lines:
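After a 24 h chemical incubation, total RNA from transfected HepG2 cells was reverse-transcribed and reporter cDNA amplified, FAM-labeled, HpaI-digested and sized by capillary electrophoresis. DMSO served as baseline for bidirectional curve fitting.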

Test [4] can be described thus: ATG_PPRE_CIS: Attagene CIS-FACTORIAL HepG2 Assay for human Peroxisome Proliferator-activated Response Element (PPRE) (AID 2282958). The conditions noted are these: HepG2 PPRE cis-element reporter, Attagene transcription factor profiling; actives raise or lower the signal. In a few lines:
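In this cell-based multiplex, a PPRE cis element drives a reporter sequence in transiently transfected HepG2 cells. Following 24 h treatment, labeled cDNA amplicons are sized and quantified by capillary electrophoresis, with DMSO defining baseline.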

The nature of test [5]: ATG_RORE_CIS: Attagene CIS-FACTORIAL HepG2 Assay for human RAR-related Orphan Receptor Element (RORE) (AID 2282959). The following applies: HepG2 Attagene cis-factorial RORE reporter, mRNA; actives raise or lower the signal. The gist of the method: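 Endogenous factor activity at a cis response element is read as reporter transcript levels in HepG2 cells, 24 h post-dose. Transcripts are quantified by RT-PCR with capillary electrophoresis, and data fitted in both directions against DMSO.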

A short description of test [6]: ATG_Sox_CIS: Attagene CIS-FACTORIAL HepG2 Assay for human SRY-box transcription factor (SOX) (AID 2282960). The following applies: HepG2 Attagene cis-factorial SOX reporter, mRNA; actives raise or lower the signal. In a few lines: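 Measures mRNA induction of a SOX1-associated reporter in HepG2 after 24 h dosing. Fluorescently labelled RT-PCR fragments are separated by capillary electrophoresis, and gain or loss relative to DMSO control is fitted.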

In test [7] the target is Transcription factor Sp1 (Homo sapiens) (UniProt P08047). In words: ATG_Sp1_CIS: Attagene CIS-FACTORIAL HepG2 Assay for human Specificity Protein 1 (Sp1) (AID 2282961). The following applies: HepG2 Sp1 cis-reporter transcription, actives raise or lower the signal. In a few lines:
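Cells: HepG2, transiently transfected with cis-regulated multiplexed reporters. Exposure: 24 h. Detection: reporter transcripts amplified, fluorescently labeled, restriction-digested and sized by capillary electrophoresis. Analysis: bidirectional fit relative to DMSO.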

The nature of test [8]: ATG_SREBP_CIS: Attagene CIS-FACTORIAL HepG2 Assay for human Sterol Regulatory Element Binding (SREBP) (AID 2282962). The following applies: HepG2 Attagene cis-factorial SREBP reporter, mRNA; actives raise or lower the signal. The gist of the method: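 In this cis-format assay, HepG2 liver cells express reporters controlled by promoter elements responsive to native transcription factors. Exposure lasts 24 h; reporter mRNA fluorescence from capillary electrophoresis gives the signal, fitted bidirectionally against DMSO.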

For test [9], the target named is Signal transducer and activator of transcription 3 (Homo sapiens) (UniProt P40763). Description: ATG_STAT3_CIS: Attagene CIS-FACTORIAL HepG2 Assay for human Signal Transducer and Activator of Transcription 3 (STAT3) (AID 2282963). The conditions noted are these: HepG2, Attagene cis-factorial STAT3 reporter transcription; actives raise or lower the signal. The gist of the method:
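Readout: fluorescent reporter mRNA fragments resolved by capillary electrophoresis. Setup: HepG2 transfected with MRTUs reporting endogenous transcription-factor activity, dosed 24 h. Gain or loss of signal fitted bidirectionally against DMSO control.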

The nature of test [10]: ATG_TCF_b_cat_CIS: Attagene CIS-FACTORIAL HepG2 Assay for human T-Cell-Factor with beta-catenin (TCF/b-cat) (AID 2282965). The following applies: HepG2 TCF/beta-catenin cis-reporter transcription, actives raise or lower the signal. In a few lines:
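HepG2, transient MRTU transfection, cis-element-driven reporters (endogenous TFs). 24 h compound exposure. Readout: reporter mRNA by RT-PCR + 6-FAM primer extension, HpaI digest, capillary electrophoresis. Gain/loss fit vs DMSO baseline.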

Test [11] can be described thus: ATG_TAL_CIS: Attagene CIS-FACTORIAL HepG2 Assay for human TAL Basal Promoter (AID 2282966).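 Also: background control endpoint measuring basal TAL promoter reporter mRNA not a specific factor.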 The conditions noted are these: HepG2 Attagene cis-factorial TAL promoter reporter; actives raise or lower the signal. In a few lines:
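Basal-promoter background-control endpoint from a multiplexed HepG2 reporter panel. Cells were exposed 24 h, then reporter mRNA was read by RT-PCR/CE fluorescence and fitted in both directions relative to DMSO.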

A short description of test [12]: ATG_TGFb_CIS: Attagene CIS-FACTORIAL HepG2 Assay for human Transforming Growth Factor (TGF) (AID 2282967). The following applies: HepG2 Attagene CIS TGFb reporter, mRNA transcription; actives raise or lower the signal. In a few lines: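 Transient MRTU transfection of HepG2 (FuGene 6). Dose 24 h. TriZol RNA, oligo(dT) RT, PCR, 6-FAM primer extension, HpaI cut, CE. Bidirectional fit, DMSO = baseline.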

Test [13] is described as follows: ATG_VDRE_CIS: Attagene CIS-FACTORIAL HepG2 Assay for human Vitamin D Receptor Element (VDRE) (AID 2282968). The following applies: HepG2 VDRE cis-reporter transcription, actives raise or lower the signal. The gist of the method:
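Transient MRTU transfection of HepG2, 24 h compound exposure. Readout: reporter transcripts via RT-PCR and capillary electrophoresis, fluorescence. Bidirectional fit vs DMSO.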

In test [14] the target is Estrogen receptor (Homo sapiens) (UniProt P03372). In words: ATG_ERa_TRANS: Attagene TRANS-FACTORIAL HepG2 Assay for human Estrogen Receptor alpha (ERa) (AID 2282970; active = hit-call score of the fitted dose curve at least 0.9, where 1 is the maximum). The following applies: HepG2 Attagene TRANS ERa GAL4 reporter, mRNA. In a few lines: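 Gal4-fusion ERa transactivation, measured as reporter transcript level in transiently transfected HepG2 cells. Exposure 24 h; RT-PCR plus capillary electrophoresis with fluorescence detection.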

Test [15] concerns the target X-box-binding protein 1 (Homo sapiens) (UniProt P17861). Description: ATG_Xbp1_CIS: Attagene CIS-FACTORIAL HepG2 Assay for human X-box Binding Protein 1 (XBP1) (AID 2282972). The following applies: HepG2 XBP1 cis-element reporter, Attagene multiplex; actives raise or lower the signal. In a few lines: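 Changes in reporter transcript abundance, read by RT-PCR and capillary electrophoresis, reflect endogenous transcription factor activity. Transfected HepG2 cells received compound for 24 hours; DMSO defined baseline for bidirectional analysis.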

Test [16] can be described thus: ATG_M_19_TRANS: Attagene TRANS-FACTORIAL HepG2 Assay for M19 Transcription Factor (Internal Marker) (AID 2282974; active = hit-call score of the fitted dose curve at least 0.9, where 1 is the maximum). The following applies: HepG2 Attagene TRANS-FACTORIAL M19 internal marker reporter. The gist of the method: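 Reporter mRNA induction was measured in transfected HepG2 cells 24 h after dosing. Endpoint fitted upward relative to DMSO and serves as a background control within the multiplexed TRANS panel.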

Test [17] in a line: ATG_GAL4_TRANS: Attagene TRANS-FACTORIAL HepG2 Assay for GAL4 (Internal Marker) (AID 2282976; active = hit-call score of the fitted dose curve at least 0.9, where 1 is the maximum). The following applies: HepG2 Attagene TRANS GAL4 internal marker reporter. The gist of the method:
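Background-control readout: GAL4-UAS reporter transcript in transiently transfected HepG2 cells after 24 h compound exposure. Measured by RT-PCR, 6-FAM primer extension, HpaI digest and capillary electrophoresis; gain-of-signal fit versus DMSO.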

Test [18] in a line: ATG_TA_CIS: Attagene CIS-FACTORIAL HepG2 Assay for human TA Basal Promoter (AID 2282964). The following applies: HepG2 Attagene CIS-factorial TA basal promoter reporter; actives raise or lower the signal. In a few lines:
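Read-out: fluorescent reporter-transcript fragments resolved by capillary electrophoresis after RT-PCR and HpaI digestion. Source: HepG2 cells carrying transiently transfected multi-reporter cis constructs, treated 24 h. Endpoint fitted bidirectionally relative to DMSO.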

The target in test [19] is Nuclear receptor subfamily 1 group I member 3 (Homo sapiens) (UniProt Q14994). In words: ATG_CAR_TRANS: Attagene TRANS-FACTORIAL HepG2 Assay for human Constitutive Androstane Receptor (CAR) (AID 2282969; active = hit-call score of the fitted dose curve at least 0.9, where 1 is the maximum;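 also: activators raise reporter mRNA above DMSO so AC50 marks induction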). The conditions noted are these: HepG2 Attagene TRANS-FACTORIAL CAR reporter. The gist of the method: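 Transiently transfected HepG2, multiplex TRANS reporters (CAR-Gal4 chimera driving GAL4-UAS reporter). 24 h dosing. Readout: reporter transcript by RT-PCR + capillary electrophoresis, fluorescence intensity; positive direction vs DMSO.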

Inconclusive results are not listed. The source made the active and inactive calls. The calls were made as follows, unless noted: active = hit-call score of the fitted dose curve at least 0.9, where 1 is the maximum; inactive = score below 0.9.

Sequence of Nuclear receptor subfamily 1 group I member 3 (Homo sapiens) (Q14994 whole entry, looked up, the tested form may be a part): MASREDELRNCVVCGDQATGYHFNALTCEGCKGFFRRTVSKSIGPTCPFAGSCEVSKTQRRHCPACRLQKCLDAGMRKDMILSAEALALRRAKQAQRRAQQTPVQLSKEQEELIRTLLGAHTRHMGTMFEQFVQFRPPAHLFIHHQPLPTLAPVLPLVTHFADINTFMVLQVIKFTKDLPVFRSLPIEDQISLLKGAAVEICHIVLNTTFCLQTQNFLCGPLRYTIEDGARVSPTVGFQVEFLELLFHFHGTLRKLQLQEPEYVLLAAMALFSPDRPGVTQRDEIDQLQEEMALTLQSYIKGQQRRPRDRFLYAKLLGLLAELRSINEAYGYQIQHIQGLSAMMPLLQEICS
Sequence of Transcription factor Sp1 (Homo sapiens) (P08047 whole entry, looked up): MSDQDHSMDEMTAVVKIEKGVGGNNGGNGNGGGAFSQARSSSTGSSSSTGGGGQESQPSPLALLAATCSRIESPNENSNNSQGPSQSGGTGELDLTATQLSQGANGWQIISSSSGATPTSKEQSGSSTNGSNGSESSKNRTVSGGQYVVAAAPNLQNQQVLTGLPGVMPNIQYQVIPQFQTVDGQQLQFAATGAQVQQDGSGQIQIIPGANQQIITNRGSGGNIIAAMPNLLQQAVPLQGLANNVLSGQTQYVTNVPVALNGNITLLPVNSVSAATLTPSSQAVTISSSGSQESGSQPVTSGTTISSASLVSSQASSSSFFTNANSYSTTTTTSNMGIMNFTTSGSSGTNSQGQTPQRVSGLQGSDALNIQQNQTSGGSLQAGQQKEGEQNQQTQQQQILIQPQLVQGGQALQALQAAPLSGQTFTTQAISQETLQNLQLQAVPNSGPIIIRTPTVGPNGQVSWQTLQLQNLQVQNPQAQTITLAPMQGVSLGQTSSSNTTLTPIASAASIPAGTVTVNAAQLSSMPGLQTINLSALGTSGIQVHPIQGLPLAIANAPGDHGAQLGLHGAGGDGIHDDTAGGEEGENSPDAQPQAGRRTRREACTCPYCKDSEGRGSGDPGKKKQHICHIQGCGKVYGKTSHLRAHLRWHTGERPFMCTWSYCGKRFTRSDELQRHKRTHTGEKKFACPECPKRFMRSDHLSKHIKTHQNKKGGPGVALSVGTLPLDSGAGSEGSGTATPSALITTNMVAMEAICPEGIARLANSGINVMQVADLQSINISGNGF
Sequence of Estrogen receptor (Homo sapiens) (P03372 whole entry, looked up, the tested form may be a part): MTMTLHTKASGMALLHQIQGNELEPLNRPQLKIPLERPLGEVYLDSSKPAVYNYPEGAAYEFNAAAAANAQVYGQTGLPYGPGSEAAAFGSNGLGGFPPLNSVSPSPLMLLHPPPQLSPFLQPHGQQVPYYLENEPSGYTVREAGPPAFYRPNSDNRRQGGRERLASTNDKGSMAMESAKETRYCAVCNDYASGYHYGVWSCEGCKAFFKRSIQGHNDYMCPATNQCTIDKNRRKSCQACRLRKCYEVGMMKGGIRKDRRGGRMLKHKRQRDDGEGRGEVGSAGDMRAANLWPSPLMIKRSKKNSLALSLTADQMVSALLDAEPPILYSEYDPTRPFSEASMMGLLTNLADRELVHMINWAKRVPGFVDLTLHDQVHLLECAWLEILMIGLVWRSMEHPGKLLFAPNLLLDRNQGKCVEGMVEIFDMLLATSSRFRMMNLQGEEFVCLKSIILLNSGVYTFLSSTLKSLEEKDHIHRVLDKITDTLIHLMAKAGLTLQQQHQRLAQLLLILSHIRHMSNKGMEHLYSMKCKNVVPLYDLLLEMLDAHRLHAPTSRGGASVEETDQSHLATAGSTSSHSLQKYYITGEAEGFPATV
Sequence of Signal transducer and activator of transcription 3 (Homo sapiens) (P40763 whole entry, looked up, the tested form may be a part): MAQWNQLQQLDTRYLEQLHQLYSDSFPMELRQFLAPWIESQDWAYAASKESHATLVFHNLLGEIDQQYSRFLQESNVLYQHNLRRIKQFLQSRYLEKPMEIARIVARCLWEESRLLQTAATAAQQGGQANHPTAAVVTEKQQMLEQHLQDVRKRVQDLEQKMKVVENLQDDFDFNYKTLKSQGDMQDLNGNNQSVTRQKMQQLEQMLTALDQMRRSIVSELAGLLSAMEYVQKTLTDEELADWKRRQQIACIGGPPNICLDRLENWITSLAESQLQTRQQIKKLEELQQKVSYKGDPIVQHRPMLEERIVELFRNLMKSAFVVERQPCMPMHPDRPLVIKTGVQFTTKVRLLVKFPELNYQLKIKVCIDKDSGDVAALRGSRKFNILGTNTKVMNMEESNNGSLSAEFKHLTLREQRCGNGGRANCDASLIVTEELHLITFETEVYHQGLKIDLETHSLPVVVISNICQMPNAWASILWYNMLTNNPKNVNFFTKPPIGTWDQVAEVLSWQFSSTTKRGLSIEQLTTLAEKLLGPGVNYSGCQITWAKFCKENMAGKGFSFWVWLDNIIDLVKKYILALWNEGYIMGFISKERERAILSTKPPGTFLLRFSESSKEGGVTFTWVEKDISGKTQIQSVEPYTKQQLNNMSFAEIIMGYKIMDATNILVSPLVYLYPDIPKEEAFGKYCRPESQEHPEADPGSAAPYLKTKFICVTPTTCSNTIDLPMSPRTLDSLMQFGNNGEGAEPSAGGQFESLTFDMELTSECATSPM
Sequence of X-box-binding protein 1 (Homo sapiens) (P17861 whole entry, looked up): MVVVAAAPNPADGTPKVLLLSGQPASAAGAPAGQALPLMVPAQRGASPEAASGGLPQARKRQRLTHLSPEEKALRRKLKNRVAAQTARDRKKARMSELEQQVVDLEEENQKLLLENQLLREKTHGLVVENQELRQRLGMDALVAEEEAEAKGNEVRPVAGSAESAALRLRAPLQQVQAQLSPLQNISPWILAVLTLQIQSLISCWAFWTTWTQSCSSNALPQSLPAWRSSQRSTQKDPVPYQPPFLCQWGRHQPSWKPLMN
Sequence of Paired box protein Pax-6 (Homo sapiens) (P26367 whole entry, looked up): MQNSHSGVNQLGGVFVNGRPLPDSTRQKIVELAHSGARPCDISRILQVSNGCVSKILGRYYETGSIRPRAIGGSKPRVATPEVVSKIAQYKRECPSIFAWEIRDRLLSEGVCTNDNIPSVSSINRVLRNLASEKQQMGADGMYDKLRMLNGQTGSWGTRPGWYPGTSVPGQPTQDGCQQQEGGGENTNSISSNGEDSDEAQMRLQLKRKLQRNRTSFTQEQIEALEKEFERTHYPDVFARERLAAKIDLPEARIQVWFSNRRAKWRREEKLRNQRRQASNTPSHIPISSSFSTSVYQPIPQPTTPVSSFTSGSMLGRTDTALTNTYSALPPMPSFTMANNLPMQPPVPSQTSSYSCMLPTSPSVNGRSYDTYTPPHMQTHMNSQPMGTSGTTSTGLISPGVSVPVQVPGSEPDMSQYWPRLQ

By AC50 is commonly meant the concentration giving half of the maximal activity seen. Regarding `CC(=O)OCC=C(C)C`, the result in test [1], in [2], in [4], in test [5], in test [6] and in test [7] was inactive. The compound was classed as inactive in test [8], in test [9], in test [10], in test [11], in [12] and in test [13]. Also, the result in test [14], in [15], in test [16] and in test [17] was inactive. Besides, in test [3], the AC50 was 52.1 µM (active).

As to `C=Cc1cccc(C)c1`, the result in test [1], in [2], in test [4], in test [5], in test [6] and in [7] was inactive. The outcome in test [8], in test [9], in [18], in test [10], in test [11] and in test [13] was inactive. Also, the outcome in [19], in [14], in test [15] and in test [16] was inactive. Further, the AC50 in [3] was 13.3 µM (active).

For `C[Si]1(C)O[Si](C)(C)O[Si](C)(C)O[Si](C)(C)O[Si](C)(C)O1`, the result in test [1], in [2], in test [4], in [5], in test [6] and in test [7] was inactive. For the same compound, the result in test [8], in test [9], in [18], in test [10], in [11] and in test [12] was inactive. For the same compound, the call in [13], in test [19], in test [16] and in test [17] was inactive. The AC50 in [3] is 27.2 µM (active).

For the compound `c1ccc2cnccc2c1`, the result in [1], in test [2], in test [4], in test [5], in test [6] and in test [7] was inactive. Besides, the compound was called inactive in test [8], in test [9], in test [18], in test [10], in [11] and in test [13]. The compound was classed as inactive in [14], in test [15], in [16] and in test [17]. The AC50 in test [3] was 27.6 µM (active).

Turning to `CC(C)(C)NC(=O)[C@H]1CC[C@H]2[C@@H]3CC[C@H]4NC(=O)C=C[C@]4(C)[C@H]3CC[C@]12C`, the result in [1], in [2], in test [4], in test [5], in test [6] and in test [7] was inactive. Also, the compound was called inactive in test [8], in test [9], in test [18], in test [10], in test [11] and in [12]. In addition, the result in test [13], in test [14], in [16] and in test [17] was inactive. In addition, the AC50 in test [3] is 14.1 µM (active).

As to `COC(=O)C=Cc1ccccc1`, the outcome in test [1], in test [2], in test [3], in test [4], in test [5] and in test [6] was inactive. Further, the call in test [7], in test [8], in [9], in test [18], in test [10] and in [11] was inactive. The compound was classed as inactive in [12], in test [13], in [19], in test [14], in test [15] and in [17].

With `CC(=O)OC1CCCCC1C(C)(C)C` (stereo not drawn), the result in test [1], in test [2], in test [3], in test [4], in test [5] and in test [6] was inactive. In addition, the compound was classed as inactive in test [7], in test [8], in test [9], in test [18], in [10] and in [11]. The call in [12], in test [13], in test [19], in [14], in [15] and in [16] was inactive. For the same compound, the outcome in test [17] was inactive.

As to `Oc1ccc(-c2ccccc2)c(Cl)c1`, the outcome in test [1], in test [2], in [3], in [6], in test [7] and in test [8] was inactive. Besides, the compound was classed as inactive in test [18], in test [10], in [11], in test [12] and in [16]. Further, the AC50 in [4] is 33.4 µM (active); in test [5], 33.4 µM (active); in test [13], 33.4 µM (active); in [14], 9.14 µM (active); in test [15] it was 33.4 µM (active).
